# Source: PubChem BioAssay (Tox21)
# Several values for one entry are separate records, joined by “and”; a condition that tells them apart may be missing. Equal values may be shown once. Results filed as inconclusive are left out. Entries that show only a call come without a potency. Some structures have more than one record in an assay (separate samples or runs), and their calls can disagree. Activity calls are given as the source filed them. Unless noted, calls come from the whole dose curve; as a rule, active = well fitted curve in the direction sought with a large enough effect in the repeat runs; inconclusive = weak or mixed curves; inactive = no such curve, though single readings can be large; an effect the other way counts as inactive or inconclusive. Starred links: 1 amine or outer side, 2 acyl side, 3 side chain; linkers in the order of their positions; H or OH if unused. Positions of bridges follow the written chain, without caps; N, C: chain ends. Non-standard residues stand in square brackets, D forms with d. Residues, ends and D or L forms follow the SMILES beside them. Chains are numbered I, II in the order given. Actinocin(9to1) = Cc1c2oc3c(C)ccc(C(=O)[*:1])c3nc-2c(C(=O)[*:2])c(N)c1=O; NMeV = CN[C@H](C(=O)O)C(C)C; Sar = CNCC(=O)O
# Key:
# [1] = qHTS assay to identify small molecule agonists of the RXR signaling pathway - cell viability counter screen (AID 1159529); note: nearly all actives have a fitted effect of over 50% in size; note: potency is the fitted concentration of half-maximal effect
# How it was run: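 Tox21 10K compounds were tested for cytotoxicity against GeneBLAzer RXR-alpha HEK 293T cells grown in 2% charcoal-stripped FBS. Exposure lasted 16 hr at 37 C, 5% CO2; viability read by CellTiter-Glo luminescence.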
# [2] = qHTS assay to identify small molecule antagonists of the retinoic acid receptor (RAR) signaling pathway (AID 1159552; note: nearly all actives have a fitted effect of over 50% in size; note: potency is the fitted concentration of half-maximal effect)
# How it was run: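 Overnight-plated C3RL4 reporter cells get compound, then retinol to 1 uM final; plates sit 6 hr at 37 C, 5% CO2. A luciferase reagent is added and light output recorded after 30 min at room temperature.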
# [3] = qHTS assay to identify small molecule agonists of the retinoic acid receptor (RAR) signaling pathway (AID 1159553); note: potency is the fitted concentration of half-maximal effect
# How it was run: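 C3RL4 RARE-luciferase cells were seeded at 1,000/well and grown overnight at 37 C, then exposed to compounds for 6 hr at 37 C, 5% CO2. Luciferase reagent was added and luminescence was read after 30 min at room temperature.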
# [4] = qHTS assay to identify small molecule antagonists of the retinoid acid receptor (RAR) signaling pathway - cell viability counter screen (AID 1159551); note: nearly all actives have a fitted effect of over 35% in size; note: potency is the fitted concentration of half-maximal effect
# How it was run: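 C3RL4 RARE-luciferase cells, 1,000/well, incubated overnight, then dosed with compound plus 1 uM retinol (final). After 6 hr at 37 C, viability read by CellTiter-Glo ATP luminescence following 30 min at room temperature.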
# [5] = qHTS assay to identify small molecule antagonists of the estrogen related receptor (ERR) signaling pathway - cell viability counter screen (AID 1224818); note: series mostly up to about 46 µM
# How it was run: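 ERR cells, 2,000 per well, compound added after 6 h and incubated 17.5 h at 37 C. Viability read by CellTiter-Fluor fluorescence after a further 30 min at 37 C.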
# [6] = qHTS assay to identify small molecule agonists of the estrogen related receptor (ERR) signaling pathway (AID 1224820)
# How it was run: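 Cells: ERR line from NTP, 2,000/well. Pre-incubation 6 h, 37 C/5% CO2. Compound (DMSO) pin transfer, 18 h 37 C. One-Glo, 30 min RT, luminescence.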
# [7] = test system: estrogen-related receptor alpha (ERRalpha) with PGC-1alpha coactivator, human; assay: qHTS assay to identify small molecule antagonists of the estrogen related receptor signaling pathway with the pleiotropic PPARgamma coactivator (PGC) (AID 1224821; calls by dose curve;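 note: series mostly up to about 46 µM; lower luminescence signal means antagonism of PGC/ERR signalling; nearly all actives have a fitted effect of over 50% in size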)
# How it was run: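 Luminescent read-out (One-Glo, 30 min at room temperature) following 18 h treatment of PGC/ERR cells at 37 C with compounds delivered in DMSO. Cells had settled 6 h at 37 C/5% CO2 before dosing.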
# [8] = qHTS assay to identify small molecule antagonists of the estrogen related receptor signaling pathway with the pleiotropic PPARgamma coactivator (PGC) cell viability counter screen (AID 1224822; note: series mostly up to about 46 µM)
# How it was run: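 PGC/ERR cells rested 6 h, then compound-treated 17.5 h at 37 C. CellTiter-Fluor added for 30 min at 37 C, viability measured by fluorescence intensity.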
# [9] = qHTS assay to identify small molecule agonists of the estrogen related receptor signaling pathway with the pleiotropic PPARgamma coactivator (PGC) (AID 1224823)
# How it was run: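 Steps: plate PGC/ERR cells at 2,000 cells/well; incubate 6 h, 37 C/5% CO2; pin-transfer compounds (DMSO); incubate 18 h, 37 C; add One-Glo; 30 min RT; read luminescence.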
# [10] = qHTS assay to identify small molecule antagonists of the estrogen related receptor (ERR) signaling pathway (AID 1224819; note: nearly all actives have a fitted effect of over 50% in size; note: potency is the fitted concentration of half-maximal effect)
# How it was run: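 ERR reporter cell line (NTP) plated at 2,000 cells/well, settled 6 h at 37C/5% CO2, then exposed to LOPAC compounds for 18 h at 37C. One-Glo luciferase luminescence read after 30 min at room temperature.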
compound,measurement,setting,value
"Cc1c2oc3c(C)ccc(C(=O)N[C@@H]4C(=O)N[C@H](C(C)C)C(=O)N5CCC[C@H]5C(=O)N(C)CC(=O)N(C)[C@@H](C(C)C)C(=O)O[C@@H]4C)c3nc-2c(C(=O)N[C@@H]2C(=O)N[C@H](C(C)C)C(=O)N3CCC[C@H]3C(=O)N(C)CC(=O)N(C)[C@@H](C(C)C)C(=O)O[C@@H]2C)c(N)c1=O (I: T[dV]P[Sar][NMeV] / II: T[dV]P[Sar][NMeV]; ester I:1-I:C, II:1-II:C; linker I:N-II:N via Actinocin(9to1))",Potency,[1],inactive
same,Potency,[2],16.8 nM (active) and 10.6 nM (active)
Oc1c(Cl)cc(Cl)c(Cl)c1Cc1c(O)c(Cl)cc(Cl)c1Cl,Potency,[1],34.6 µM (active) and 49 µM (active) and 19 µM (active)
same,Potency,[2],24.3 µM (active) and 15 µM (active)
same,Potency,[3],inactive
Cc1ccc(-c2cc(C(F)(F)F)nn2-c2ccc(S(N)(=O)=O)cc2)cc1,Potency,[1],48.8 µM (active) and 21.9 µM (active)
same,Potency,[4],60.9 µM (active) and inactive
same,Potency,[2],43.1 µM (active) and 27.3 µM (active) and 29.8 µM (active)
same,Potency,[5],inactive
same,outcome,[6],inactive
same,Potency,[7],inactive
same,Potency,[8],inactive
same,outcome,[9],inactive
O=C1NCC2(CCN(CCc3ccccc3)CC2)O1,Potency,[1],inactive
same,Potency,[4],inactive
same,Potency,[2],inactive
same,Potency,[3],inactive
same,Potency,[5],inactive
same,Potency,[8],inactive
Nc1cc(S(=O)(=O)O)cc2cc(S(=O)(=O)O)cc(O)c12,Potency,[1],inactive
same,Potency,[4],inactive
same,Potency,[3],inactive
c1ccc2c(c1)CCCC2C1=NCCN1 (stereo unspecified),Potency,[1],inactive
same,Potency,[4],inactive
same,Potency,[2],inactive
same,Potency,[3],inactive
same,Potency,[5],inactive
same,Potency,[8],inactive
NC12CC3CC(CC(C3)C1)C2,Potency,[1],inactive
same,Potency,[4],inactive
same,Potency,[2],inactive
same,Potency,[3],inactive
same,Potency,[5],inactive
same,Potency,[8],inactive
C=CC(=O)OCCCCCCOC(=O)C=C,Potency,[1],inactive
same,Potency,[2],13.9 µM (active) and 21.7 µM (active)
same,Potency,[3],inactive
CCCNC(C)C(=O)Nc1ccccc1C (stereo unspecified),Potency,[1],inactive
same,Potency,[4],inactive
same,Potency,[2],inactive
same,Potency,[3],inactive
same,Potency,[5],inactive
same,Potency,[8],inactive
[Cl][In]([Cl])[Cl],Potency,[1],inactive
same,Potency,[4],inactive
same,Potency,[3],inactive
same,Potency,[5],inactive
same,Potency,[10],inactive
same,outcome,[6],inactive
same,Potency,[8],inactive
Nc1nc(=S)c2[nH]cnc2[nH]1,Potency,[4],inactive
same,Potency,[2],inactive and 24.3 µM (active)
same,Potency,[3],inactive
O=C(O)CP(=O)(O)O,Potency,[1],inactive
same,Potency,[4],inactive
same,Potency,[2],inactive
same,Potency,[3],inactive
same,Potency,[5],inactive
same,Potency,[8],inactive
CC(C)(C)c1ccc(O)c(C(C)(C)C)c1,Potency,[1],21.8 µM (active) and 24.5 µM (active)
same,Potency,[4],54.3 µM (active) and 54.5 µM (active)
same,Potency,[3],inactive
CCCCCCC(O)CCCCCCCCCCC(=O)O (stereo unspecified),Potency,[4],inactive
same,Potency,[2],inactive
same,Potency,[3],inactive
CN(C)c1ccc2nc3ccc(=[N+](C)C)cc-3sc2c1,Potency,[1],inactive
same,Potency,[4],13.1 µM (active) and 30.6 µM (active) and 23.7 µM (active)
same,Potency,[3],2.94 µM (active) and 1.37 µM (active) and 1.68 µM (active)
O=S(=O)(O)c1ccc2nc(-c3ccccc3)[nH]c2c1,Potency,[1],inactive
same,Potency,[2],inactive
same,Potency,[3],inactive
Nc1ccc2cc3ccccc3cc2c1,Potency,[4],inactive
same,Potency,[2],inactive
same,Potency,[3],5.54 µM (active) and 34.4 µM (active)
COC(=O)[C@H]1[C@H]2C[C@@H]3c4[nH]c5cc(OC)ccc5c4CCN3C[C@H]2C[C@@H](OC(=O)c2cc(OC)c(OC)c(OC)c2)[C@@H]1OC,Potency,[1],inactive
same,Potency,[4],inactive
same,Potency,[5],inactive
same,Potency,[10],21.1 µM (active)
same,outcome,[6],inactive
same,outcome,[9],inactive
CC[C@]1(O)C[C@@H]2CN(CCc3c([nH]c4ccccc34)[C@@](C(=O)OC)(c3cc4c(cc3OC)N(C)[C@H]3[C@@](O)(C(=O)OC)[C@H](OC(C)=O)[C@]5(CC)C=CCN6CC[C@]43[C@@H]65)C2)C1,Potency,[4],inactive
CCCCC(CC)COC(=O)CC(C(=O)OCC(CC)CCCC)S(=O)(=O)O (stereo unspecified),Potency,[1],21.1 µM (active) and 43.6 µM (active)
same,Potency,[2],inactive
same,Potency,[3],inactive
Oc1ccc(Cl)cc1Cc1cc(Cl)ccc1O,Potency,[1],49.9 µM (active)
same,Potency,[2],31.2 µM (active) and 27.3 µM (active)
same,Potency,[3],inactive
CC(=O)OCC1=C(C(=O)O)N2C(=O)[C@@H](NC(=O)Cc3cccs3)[C@H]2SC1,Potency,[1],inactive
same,Potency,[4],inactive
same,Potency,[2],inactive
same,Potency,[3],inactive
same,Potency,[5],inactive
same,Potency,[8],inactive
CCC(C)(C)C(=O)O[C@H]1C[C@@H](C)C=C2C=C[C@H](C)[C@H](CC[C@@H]3C[C@@H](O)CC(=O)O3)[C@H]21,Potency,[1],12 µM (active)
same,Potency,[4],inactive
same,Potency,[3],inactive
